Reference: PubChem BioAssay (NCI)
This is part of a sample that, as a whole, favours compounds with a hit. Of some 79,000 tested, about 15% had one in any assay. A number with no mark means an inactive call. Active and inactive are the calls of the source. Cut-off read from the data, not from the text of the source: active = growth inhibition above about 70%; inactive = the rest.

Experiments:
[1] = NCI Yeast Anticancer Drug Screen. Data for the rad50 strain (AID 155);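 note: 0% = growth of vehicle-only cultures of the same strain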; details: S. cerevisiae rad50 strain growth inhibition, hits give high values
How it was run: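 DNA repair mutant yeast, compound exposure, growth read-out; inhibition is taken relative to vehicle.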

[2] = NCI Yeast Anticancer Drug Screen. Data for the mec2-1 strain (AID 157); details: S. cerevisiae mec2-1 strain, hits give high values
How it was run: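 Yeast mec2-1 mutant treated with compound. Readout: growth inhibition vs vehicle controls.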

[3] = NCI Yeast Anticancer Drug Screen. Data for the sgs1 mgt1 strain (AID 161);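 note: 0% = growth of cultures given vehicle only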; details: S. cerevisiae sgs1 mgt1 strain, hits give high values
How it was run: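 Inhibition of yeast growth, normalised to vehicle-treated controls, is reported for a strain bearing genetic alterations in DNA damage repair.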

[4] = NCI Yeast Anticancer Drug Screen. Data for the cln2 rad14 strain (AID 165);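 note: 0% = growth equal to vehicle treated cultures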; details: S. cerevisiae cln2 rad14 strain, hits give high values
How it was run: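 cln2 rad14 yeast strain; compound exposure; growth inhibition read vs vehicle controls.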

[5] = NCI Yeast Anticancer Drug Screen. Data for the bub3 strain (AID 167); details: S. cerevisiae bub3 mutant strain, hits give high values
How it was run: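 In this screen, a yeast mutant lacking normal mitotic checkpoint function is challenged with compound. Relative growth versus vehicle gives the inhibition value.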

[6] = NCI Yeast Anticancer Drug Screen. Data for the mlh1 rad18 strain (AID 175); details: S. cerevisiae mlh1 rad18 strain growth inhibition, hits give high values
How it was run: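 Yeast w/ defined DNA-repair lesions; compound exposure; growth vs vehicle controls → % inhibition.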

[7] = at 5.0 µM (retest, dose inferred, filed as 0.5)
[8] = at 50.0 µM (retest, dose inferred, filed as 5.0)

Row | SMILES | growth inhibition [1, 7] [%] | growth inhibition [1, 8] | growth inhibition ([1]; at 50.0 µM) | growth inhibition [2, 7] [%] | growth inhibition [2, 8] | growth inhibition ([2]; at 50.0 µM) | growth inhibition [3, 7] [%] | growth inhibition [3, 8] | growth inhibition ([3]; at 50.0 µM) | growth inhibition [4, 7] [%] | growth inhibition [4, 8] | growth inhibition ([4]; at 50.0 µM) | growth inhibition [5, 7] [%] | growth inhibition [5, 8] | growth inhibition ([5]; at 50.0 µM) | growth inhibition [6, 7] | growth inhibition [6, 8] | growth inhibition ([6]; at 50.0 µM)
1 | ClC1(c2ccccc2)c2ccccc2-c2ccccc21 | -26 | 98% (active) | 92.2% (active) | 4 | 99% (active) | 95.6% (active) | -6 | 98% (active) | 83.9% (active) | -1 | 92% (active) | 8.7% | 4 | 98% (active) | 95.8% (active) | 0% | 94% (active) | 97.1% (active)
2 | CCOc1ccc2c(c1)[n+]([O-])c(-c1ccc([N+](=O)[O-])cc1)c(N)[n+]2[O-] | 22 | 82% (active) | 95% (active) | 41 | 90% (active) | 80.5% (active) | 38 | 96% (active) | 96% (active) | 21 | 76% (active) | 94.3% (active) | 65 | 94% (active) | 96% (active) | 56% | 93% (active) | 97.4% (active)
3 | COC(=O)c1nnn(-c2cccc(C(F)(F)F)c2)c1C(=O)c1ccc(Cl)c(Cl)c1 | -3 | 98% (active) | 97.7% (active) | 8 | 98% (active) | 80% (active) | -5 | 99% (active) | 97.7% (active) | 9 | 95% (active) | 59.2% | 16 | 98% (active) | 89.4% (active) | 4% | 98% (active) | 97% (active)
4 | CC(C)c1ncc(-c2ccccc2)cc1-c1ccccc1 | -2 | 93% (active) | 95.7% (active) | -3 | 96% (active) | 97.5% (active) | -1 | 94% (active) | 97.7% (active) | 2 | 86% (active) | 78.8% (active) | 6 | 95% (active) | 98.5% (active) | -7% | 95% (active) | 96% (active)
5 | CC1=C(C(=O)Nc2ccccc2)C(c2cccc3ccccc23)C(C(=O)Nc2ccccc2)=C(C)N1 | -2 | 53% | 71% (active) | -17 | 51% | 91% (active) | 0 | 41% | 48.6% | -2 | 64% | 64.3% | -7 | 53% | 89% (active) | -4% | 53% | 58.7%
6 | CCN(CC)C(=S)n1c(=S)nc(N(CC)CC)sc1=S | 57 | 97% (active) | 89.3% (active) | 42 | 98% (active) | 92.2% (active) | 63 | 99% (active) | 92.5% (active) | 39 | 86% (active) | 88.9% (active) | 54 | 83% (active) | 91.2% (active) | 75% (active) | 98% (active) | 89.8% (active)
7 | O=Cc1ccc2c(c1)CC1(C2)Cc2ccc3c(c2C1)CCC3 (configuration not stated) | -1 | 68% | 92.9% (active) | 0 | 78% (active) | 89.3% (active) | 14 | 81% (active) | 87.6% (active) | -2 | 41% | 73% (active) | -1 | 74% (active) | 91.5% (active) | 1% | 74% (active) | 84.8% (active)
8 | O=[N+]([O-])c1ccc2c(c1)/C(=N\O)c1cc(Br)ccc1-2 | 14 | 39% | 91.4% (active) | 5 | 24% | 71% (active) | 13 | 33% | 67.2% | -2 | 14% | 35.4% | -5 | 3% | 13.7% | 10% | 29% | 96.8% (active)
9 | CCO/N=C1\CCCCC1SS(=O)(=O)O (configuration not stated) | -5 | 11% | 40.5% | 7 | 17% | -14.1% | -6 | 20% | 31.8% | 0 | 7% | 15.2% | 5 | 22% | 8.2% | -1% | 4% | 31.9%
